Compounds without any hit were thinned out: in the full panel of roughly 79,000, 15% have a hit. Unmarked numbers belong to inactive results. The source made the active and inactive calls. Cut-off read from the data, not from the text of the source: active = growth inhibition above about 70%; inactive = the rest.
How the values were obtained:
[1] = NCI Yeast Anticancer Drug Screen. Data for the rad50 strain (AID 155);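 note: 0% = growth of vehicle-only cultures of the same strain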; settings: S. cerevisiae rad50 strain growth inhibition, hits give high values
Outline: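 Genetically altered yeast (DNA repair pathway); compound treatment; growth inhibition vs vehicle ctrl.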

[2] = NCI Yeast Anticancer Drug Screen. Data for the mec2-1 strain (AID 157); settings: S. cerevisiae mec2-1 strain, hits give high values
Outline: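 Readout is yeast growth inhibition, normalised to vehicle-treated controls, in the mec2-1 strain exposed to compound.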

[3] = NCI Yeast Anticancer Drug Screen. Data for the sgs1 mgt1 strain (AID 161);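 note: 0% = growth of cultures given vehicle only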; settings: S. cerevisiae sgs1 mgt1 strain, hits give high values
Outline: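 Yeast cells carrying a defined DNA-repair defect were exposed to test compounds. Growth inhibition was measured relative to vehicle-treated controls.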

[4] = NCI Yeast Anticancer Drug Screen. Data for the cln2 rad14 strain (AID 165);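 note: 0% = growth equal to vehicle treated cultures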; settings: S. cerevisiae cln2 rad14 strain, hits give high values
Outline: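 Relative to vehicle controls, growth inhibition of compound-treated cln2 rad14 yeast was recorded.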

[5] = NCI Yeast Anticancer Drug Screen. Data for the bub3 strain (AID 167); settings: S. cerevisiae bub3 mutant strain, hits give high values
Outline: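 Yeast carrying a defined mutation is treated with each compound, and growth is compared with that of vehicle-exposed cells to give inhibition.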

[6] = NCI Yeast Anticancer Drug Screen. Data for the mlh1 rad18 strain (AID 175); settings: S. cerevisiae mlh1 rad18 strain growth inhibition, hits give high values
Outline: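 Test agents were incubated with a yeast strain of defined genotype (DNA damage repair defect). Inhibition of growth was derived by comparison with vehicle-exposed cultures.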

[7] = at 5.0 µM (retest, dose inferred, filed as 0.5)
[8] = at 50.0 µM (retest, dose inferred, filed as 5.0)

Compound | growth inhibition [1, 7] | growth inhibition [1, 8] | growth inhibition ([1]; at 50.0 µM) | growth inhibition [2, 7] | growth inhibition [2, 8] | growth inhibition ([2]; at 50.0 µM) | growth inhibition [3, 7] | growth inhibition [3, 8] | growth inhibition ([3]; at 50.0 µM) | growth inhibition [4, 7] | growth inhibition [4, 8] | growth inhibition ([4]; at 50.0 µM) | growth inhibition [5, 7] | growth inhibition [5, 8] | growth inhibition ([5]; at 50.0 µM) | growth inhibition [6, 7] | growth inhibition [6, 8] | growth inhibition ([6]; at 50.0 µM)
O=C(NCCCCCNC(=O)C12CC3CC(CC(C3)C1)C2)C12CC3CC(CC(C3)C1)C2 | 8% | 7% | 5.9% | 5% | -8% | 27.8% | 7% | 7% | -5.15% | -1% | -2% | 40.2% | 4% | 0% | 1.75% | 3% | 12% | 4.15%
Cc1cc(N)c2ccccc2[n+]1CCCCCCCCCC[n+]1c(C)cc(N)c2ccccc21 | 42% | 98% (active) | 89.3% (active) | 47% | 95% (active) | 92.8% (active) | 98% (active) | 96% (active) | 92.3% (active) | 90% (active) | 99% (active) | 91% (active) | 97% (active) | 98% (active) | 91% (active) | 51% | 97% (active) | 81.3% (active)
CCOC(=O)c1cc2c(nc1N)/C(=C/c1ccccc1)CCCC2 | 39% | 95% (active) | -24.4% | 31% | 96% (active) | -34.6% | 34% | 96% (active) | -29.2% | 19% | 80% (active) | -15.4% | 42% | 97% (active) | -11.4% | 37% | 95% (active) | -21.1%
CN(C)c1ccc(C2C=C(c3ccccc3)Oc3ccccc32)cc1 (configuration not stated) | 97% (active) | 96% (active) | 96.7% (active) | 94% (active) | 96% (active) | 97% (active) | 97% (active) | 97% (active) | 96.9% (active) | 92% (active) | 94% (active) | 95.8% (active) | 93% (active) | 97% (active) | 95.8% (active) | 95% (active) | 96% (active) | 96.8% (active)
O=C(O)C(Br)C(Br)c1ccccc1[N+](=O)[O-] (configuration not stated) | 15% | 81% (active) | 96.5% (active) | 8% | 60% | 89% (active) | 20% | 79% (active) | 95% (active) | 21% | 72% (active) | 77.2% (active) | 3% | 79% (active) | 96% (active) | 11% | 85% (active) | 92% (active)
Cc1c2ccncc2cc2c3ccccc3n(C)c12 | -23% | 97% (active) | 99% (active) | -58% | 97% (active) | 98.7% (active) | -45% | 97% (active) | 98.7% (active) | -50% | 98% (active) | 98.2% (active) | -63% | 98% (active) | 98.8% (active) | -95% | 97% (active) | 99.2% (active)
CCN(CC)CCCNc1ncc(C)c2c1c1ccc3c(O)cccc3c1n2C | 22% | 62% | 29.3% | 8% | 7% | -0.35% | 21% | 40% | -31.9% | 8% | 8% | -17.4% | 19% | 35% | -9.95% | 17% | 34% | -3.05%
O=Nc1cc(-c2ccccc2)c2ccccc2c1O | 14% | 86% (active) | -2.65% | 14% | 96% (active) | 31.9% | 6% | 93% (active) | -10.4% | 15% | 97% (active) | 97.5% (active) | 22% | 95% (active) | 97.4% (active) | 23% | 96% (active) | 2.45%
COc1ccc2c(c1)CCc1c-2ccc(C)c1CCC(=O)O | 5% | 99% (active) | 72.2% (active) | 21% | 100% (active) | 63.8% | 19% | 99% (active) | 63.9% | -3% | 99% (active) | 74.2% (active) | 10% | 99% (active) | 60.2% | 22% | 100% (active) | 90% (active)
